PriA SSB inh: inhibitors of Klebsiella pneumoniae PriA binding to SSB C-terminal tail, primary screen, biochemical, AlphaScreen. PriA–SSB C-terminal tail interaction (Klebsiella pneumoniae). AlphaScreen SSBct-PriA binding, biotinylated peptide. inhibition, % at 33 µM. 430,000 compounds, 0.6% hits; in the data active = inhibition mostly above about 37%, no sharp cut-off; inactive = mostly below about 20%
SARS 3CLpro inh: SARS-CoV 3CLpro protease inhibitors, primary screen, biochemical, quenched FRET | recombinant SARS-CoV 3CLpro, quenched FRET peptide cleavage | inhibition, % at 6 µM | 290,000 compounds, 0.14% hits; in the data active = inhibition above about 12%
VHR inh abs: VHR1 phosphatase inhibitors, primary screen, biochemical, absorbance, uHTS; Dual specificity protein phosphatase 3 (Homo sapiens), P51452; recombinant VHR phosphatase, pNPP absorbance; inhibition, % at 13.3 µM; 290,000 compounds, 0.52% hits; AID 1654, 2009; in the data active = inhibition above about 50%
Target sequence (P51452 whole entry, looked up): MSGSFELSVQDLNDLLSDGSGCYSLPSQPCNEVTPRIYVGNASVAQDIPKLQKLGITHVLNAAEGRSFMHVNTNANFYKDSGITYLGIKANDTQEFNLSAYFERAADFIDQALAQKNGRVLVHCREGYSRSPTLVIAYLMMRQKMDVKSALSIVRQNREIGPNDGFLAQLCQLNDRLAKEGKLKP
CCHF vOTU inh-1: CCHFV vOTU protease inhibitors, primary screen, biochemical, Pep-AMC substrate, fluorescence; Crimean-Congo hemorrhagic fever virus L polyprotein viral ovarian tumor (vOTU) protease …; inhibition, % at 11.5 µM; 370,000 compounds, 0.55% hits; AID 651958, 2012
Mtb hypoxia inh: PubChem AID 1159583; 300,000 compounds, 0.1% hits; fluorescence inhibition, % (concentration not given with the values); M. tuberculosis hypoxia-regulated fluorescent reporter, fluorescence; in the data active = fluorescence inhibition mostly above about 23%, no sharp cut-off; inactive = mostly below about 17%
CCHF vOTU inh-2: CCHFV vOTU protease inhibitors, confirmation, biochemical, Pep-AMC substrate, fluorescence; shares compounds with CCHF vOTU inh-1; Recombinant CCHFV vOTU; inhibition, % at 11.5 µM; 1,900 compounds, 17% hits; AID 686976, 2013
Numbers stand for hits; n = inactive; x = not tested or not shown. The list is not random: actives were taken first. Their share in the collection is about 1.3%. Cut-off read from the data, not from the text of the source, unless noted: active = inhibition above about 30%; inactive = the rest.

SMILES	PriA SSB inh	SARS 3CLpro inh	VHR inh abs	CCHF vOTU inh-1	Mtb hypoxia inh	CCHF vOTU inh-2
CCCCn1c(NS(=O)(=O)c2ccccc2)c(S(=O)(=O)c2ccc(C)cc2)c2nc3ccccc3nc21	58	n	n	108	n	51
O=C(O)CNC(=O)CC1S/C(=N/N=C2CSC(=O)N2)NC1=O (stereo not given)	x	x	x	x	n	x
CCOC(=O)C1=C(C)N(CCCCCC(=O)O)C(=O)NC1c1cccc([N+](=O)[O-])c1 (stereo not given)	n	n	n	n	x	x
COc1ccc(C(O)c2nc(-c3ccc4ccccc4c3)cs2)cc1 (stereo not given)	x	x	x	39	x	n
Cc1ccc(NC(=O)C(=O)Nc2nc3ccccc3s2)cc1N1CCCCC1=O	n	x	x	x	x	x
O=C(N/N=C\c1c[nH]c2ccccc12)c1ccc(O)cc1	x	n	n	32	x	n
N#CC1=C2N=C(N)c3ccccc3N2C2=C(C(=O)CCC2)C1c1ccc(F)cc1 (stereo not given)	n	n	n	n	n	x
CCCN(C(=O)c1cn(CCC)c2ccccc12)c1ccc(Oc2cccnc2)cc1	x	x	x	38	x	n
CCOC(=O)C1=C(COC(=O)c2ccc3ccccc3c2O)NC(=O)NC1C (stereo not given)	n	x	x	36	n	n
c1coc(-c2nnc(-c3ccco3)nn2)c1	n	n	n	45.0	n	52.6
CC(=O)c1ccc(NC2=C(N3CCOCC3)C(=O)c3ccccc3C2=O)cc1	n	n	n	93.1	n	67.3
CC(=O)N(c1ccccc1C)c1ccccc1C	n	x	x	34	n	n
Cc1cc(C(=O)N(CCCN2CCOCC2)c2nc3c(C)ccc(Cl)c3s2)on1	n	x	x	x	x	x
Cc1cc(C(=O)OCC(=O)N2CCOCC2)c2ccccc2n1	n	n	n	33.7	x	n
CS(=O)(=O)c1ccc(N2CCN(S(=O)(=O)c3cccs3)CC2)c([N+](=O)[O-])c1	n	x	x	34.5	n	n
COc1ccc(Nc2oc(COc3ccc(OC)cc3)nc2C#N)cc1	n	n	n	n	n	x
COc1ccc(-n2nc(C(=O)NCC(=O)NC3CCCC(C)C3C)c3ccccc3c2=O)cc1 (stereo not given)	n	n	n	n	n	x
COc1ccccc1NC(=O)C(=O)NCCCc1ccc(N(C)C)cc1	n	x	x	x	x	x
COc1ccc(N2CC(C(=O)N3CCN(C(=O)c4cnn5ccccc45)CC3)CC2=O)cc1 (stereo not given)	n	x	x	x	x	x
Cc1ccc(N2C(=O)C3N=NN(c4ccc(Br)c(C)c4)C3C2=O)cc1F (stereo not given)	n	x	x	x	x	x
CO[C@@H](CNC(=O)c1cc(Br)cs1)c1ccco1	n	x	x	x	x	x
O=C(NCCNc1ccc(Nc2cccnc2)nn1)c1cccc(C(F)(F)F)c1	n	x	x	x	x	x
CC1=C(C(=O)N(C(C)C)C(C)C)CC(CC(=O)NCCCCc2ccccc2)C(=O)N1Cc1ccc(C(C)(C)C)cc1 (stereo not given)	x	x	x	34.8	x	n
O=C(/C=C/c1ccccc1)NNC(=O)c1cnccn1	n	x	x	x	x	x
COc1ccc(C(=O)NCCS(=O)(=O)N2CCCC2)cc1	n	x	x	46	x	n
SMILES	PriA SSB inh	SARS 3CLpro inh	VHR inh abs	CCHF vOTU inh-1	Mtb hypoxia inh	CCHF vOTU inh-2
COc1ccc(C(=O)c2c(C)oc3ccc(O)cc23)cc1	n	n	n	n	n	x
O=C(Nc1nc(-c2ccccc2)cs1)c1cc(Cl)ccc1[N+](=O)[O-]	n	x	x	x	x	x
COc1cc(/C=C2\C(=O)N(c3ccc(S(N)(=O)=O)cc3)N=C2C)ccc1OC(=O)c1ccco1	n	n	n	47.6	n	n
CCC(=O)N(C1=C(NC(C)C)C(=O)c2ccccc2C1=O)C(C)C	n	n	n	47.3	n	31.0
COc1ccc([C@@H]2CC(c3cccs3)=NN2C(=O)CSC2=NCCS2)cc1	n	x	x	x	x	x
CCOC(=O)C1=C(COC(=O)c2ccc([N+](=O)[O-])s2)NC(=O)NC1C (stereo not given)	n	x	x	100	n	76
O=S(=O)(Cc1cc(F)ccc1F)N1CCN(c2cc(-n3cncn3)ncn2)CC1	n	x	x	x	x	x
C#CCNC(=O)C[C@H]1C[C@@]2(C(=O)OC)C(=C[C@H](C3CCCC3)O[C@@H]2C)N(CCCCCCCC)C1=O	x	x	x	39	x	n
COc1ccc(C=Nc2cccnc2N)cc1	n	n	n	x	n	x
Cc1ccc(S(=O)(=O)CCC(=O)Nc2nc(-c3ccccn3)cs2)cc1	n	x	x	n	n	x
NS(=O)(=O)c1ccc(NC2=CC(=O)C(=O)c3ccccc32)cc1	n	n	n	100	x	102
CC1(C(=O)Nc2cccc(OC(F)(F)F)c2)Cc2c(-c3ccc4c(c3)OCO4)ccnc2O1 (stereo not given)	x	x	x	31	x	n
CCCCNC(=O)C(NC(=O)Cc1cc(C(F)(F)F)cc(C(F)(F)F)c1)C(=O)c1ccccc1 (stereo not given)	x	x	x	29.7	x	n
O=C(O)CC/C(=C\c1ccccc1[N+](=O)[O-])c1nc2ccccc2s1	n	n	n	n	n	x
CC1CCCN(c2ccc(C(=O)NCc3ccc4c(c3)OCO4)cc2[N+](=O)[O-])C1 (stereo not given)	n	n	n	30.8	n	n
Cc1[nH]ccc(=O)c1OCc1c(Cl)cccc1Cl	n	n	n	n	n	x
Cc1cn2nc(C(=O)NCCc3ccc(S(N)(=O)=O)cc3)cc2c(=O)[nH]1	n	x	x	x	x	x
CCCCCCCCCCCCN1[C@@H](CC(=O)O)c2cc(F)ccc2S1(=O)=O	n	x	x	31.8	x	42.2
CCOC(=O)c1c(/N=C/c2cc([N+](=O)[O-])ccc2O)sc(C)c1C	x	n	n	30.2	x	n
Cc1cc(Br)cn2c(Cc3ccccc3C(F)(F)F)c(-c3ccccc3)nc12	x	x	x	n	x	x
CC1CCc2sc(C(=O)N(C)CC(=O)Nc3cccc(F)c3)cc2C1 (stereo not given)	n	n	n	30	n	n
Cc1ccc(S(=O)(=O)N2CCN(c3ccc(-c4ccc(F)cc4)nn3)CC2)s1	n	x	x	x	x	x
O=C(c1csc(Nc2ccc(OC(F)F)cc2)n1)N1CCN(C(=O)c2ccco2)CC1	n	x	x	x	x	x
O=C(Nc1ccc(S(=O)(=O)NCCc2ccccc2)cc1)Nc1cccc(Cl)c1	n	x	x	x	x	x
CCCn1c(O)c(N=NC(=O)CNC(=O)Cc2ccc(OC)cc2)c2ccccc21	n	n	n	32	n	n
SMILES	PriA SSB inh	SARS 3CLpro inh	VHR inh abs	CCHF vOTU inh-1	Mtb hypoxia inh	CCHF vOTU inh-2
O=C(Nc1c(F)cccc1F)N1CCC(Oc2cnccn2)CC1	n	x	x	x	x	x
COc1ccc(NC(=O)Cn2cnc(SC)c(C#N)c2=O)cc1	n	x	x	x	x	x
CC(C)(C)c1cc[n+](C2=C([O-])c3ccccc3C(=O)C2=NS(=O)(=O)c2cccs2)cc1	n	x	x	x	x	x
Cc1ccc(S(=O)(=O)N2[C@@H](c3ccc(Br)cc3)C(C(=O)O)=CC[C@H]2c2ccc(Cl)cc2)cc1	n	x	x	39	n	n
Cc1ccccc1-c1noc(CSc2nc(C)c(CCO)c(=O)[nH]2)n1	n	x	x	x	x	x
C/C(=C\C(=S)Nc1ccccc1)Nc1cccc2ccccc12	n	n	n	n	n	x
COCCN(Cc1ccsc1)C(=O)C1(c2ccc(Cl)cc2)CCCC1	n	x	x	x	x	x
CC(=O)Oc1cc(C)c(Cl)c2c(OC(C)=O)cc(C(C)=O)c(O)c12	x	x	x	32	x	n
CCOc1ccc(NC2=C(OC)C(=O)c3ccccc3C2=O)cc1	n	n	n	62	n	n

Screening results (PubChem BioAssay)
